Compound activity: PubChem BioAssay, National Center for Advancing Translational Sciences (NCATS)
PLK1 PBD block = qHTS for Inhibitors of PLK1-PDB (polo-like kinase 1 - polo-box domain): Primary Screen; Serine/threonine-protein kinase PLK1 (Homo sapiens), P53350; Plk1 PBD binding of FITC phosphopeptide, fluorescence polarization; Potency, µM, without a hit: max response, negative = inhibition, hits mostly inhibitors; 2.8% of 360,000 active; further: potency means the concentration at half of the fitted maximal effect; series mostly up to about 57 µM; on the % scale 0 is the no-effect control and ±100 the full control effect; nearly all actives have a fitted effect of over 65% in size
Target sequence (P53350 whole entry, looked up, the tested form may be a part): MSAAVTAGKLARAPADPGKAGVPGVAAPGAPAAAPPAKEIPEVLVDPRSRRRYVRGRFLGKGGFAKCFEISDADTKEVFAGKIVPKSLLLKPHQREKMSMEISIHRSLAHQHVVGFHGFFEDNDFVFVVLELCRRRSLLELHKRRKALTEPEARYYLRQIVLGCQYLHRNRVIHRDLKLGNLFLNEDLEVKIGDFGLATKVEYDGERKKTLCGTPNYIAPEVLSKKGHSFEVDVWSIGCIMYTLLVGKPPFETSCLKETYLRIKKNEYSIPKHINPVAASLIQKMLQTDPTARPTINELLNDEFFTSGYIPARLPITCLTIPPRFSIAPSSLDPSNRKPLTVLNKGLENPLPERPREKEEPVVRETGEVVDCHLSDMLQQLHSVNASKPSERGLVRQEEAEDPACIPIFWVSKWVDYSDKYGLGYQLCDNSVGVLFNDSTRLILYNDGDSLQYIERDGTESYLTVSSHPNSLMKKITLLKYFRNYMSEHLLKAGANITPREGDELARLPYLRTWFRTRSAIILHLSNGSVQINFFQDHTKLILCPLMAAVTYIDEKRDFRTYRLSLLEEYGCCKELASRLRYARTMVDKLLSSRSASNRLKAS
GCN5L2 inh = qHTS Assay for Inhibitors of GCN5L2; Histone acetyltransferase KAT2A (Homo sapiens), Q92830; GCN5L2 HAT assay, ThioGlo1 CoA-SH fluorescence; Potency, µM (highest dose often 58.9 µM), without a hit: at the highest dose activity change, negative = inhibition, hits mostly inhibitors; 0.21% of 390,000 active; further: potency means the concentration at half of the fitted maximal effect; on the % scale 0 is the no-effect control and ±100 the full control effect
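GCN5L2 (20 nM) in 50mM HEPES pH 7.5, 0.1mM EDTA, 0.01% Tween-20 preincubated 15 min with compounds at room temperature. Reaction started with H3(1-25) 75uM, acetyl-CoA 70uM, ThioGlo1 50uM; CoA-thiol fluorescence (Ex340/Em540) read at 0 and 20 min.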
BAZ2B inh = qHTS Assay for Inhibitors of BAZ2B | AlphaScreen BAZ2B-H3K14Ac peptide displacement | Bromodomain adjacent to zinc finger domain protein 2B (Homo sapiens), Q9UIF8 | Potency, µM (top dose mostly 114 µM), for the others: at the top dose activity change, negative = inhibition, hits mostly inhibitors | 4.4% of 360,000 active | AID 504333, 2011; further: potency means the concentration at half of the fitted maximal effect; on the % scale 0 is the no-effect control and ±100 the full control effect; nearly all actives have a fitted effect of over 60% in size
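BAZ2B (50 nM) with biotin-H3(5-23)K14Ac peptide (50 nM) in PBS pH 7.4, 0.01% Tween-20, preformed 30 min, then compound 30 min at room temperature; top concentration 110uM. AlphaScreen streptavidin donor/nickel chelate acceptor beads (10 ug/mL final), 20 min dark, signal read.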
HP1b chromo inh = HTS for Inhibitors of HP1-beta Chromodomain Interactions with Methylated Histone Tails. Chromobox protein homolog 1 (Homo sapiens), P83916. AlphaScreen HP1-beta / biotin-H3K9me3 peptide binding. Potency, µM (doses to about 114 µM), inactives show at the highest dose activity change, negative = inhibition, most hits filed as inhibitors. 0.56% of 390,000 active; further: potency means the concentration at half of the fitted maximal effect; nearly all actives have a fitted effect of over 70% in size
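Compound inhibition of the preformed complex between 50 nM HP1-beta and 50 nM biotinylated H3K9me3 peptide was read by AlphaScreen. Buffer was PBS pH 7.4 with 0.01% Tween-20. Incubations ran 30 min at room temperature, with 10 ug/mL donor/acceptor beads.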
PI5P4Ka inh = qHTS for Inhibitors of phosphatidylinositol 5-phosphate 4-kinase (PI5P4K); Phosphatidylinositol 5-phosphate 4-kinase type-2 alpha (Homo sapiens), P48426; AID 652105, 2013; 1.2% of 330,000 active; PI5P4Kalpha enzyme, ADP-Glo luminescence, 60 min; active compounds read low; max response, %; active means max response of -50% or lower; inconclusive means between -30% and -50%; inactive means -30% or higher; further: value at the top dose of about 77 µM; on the % scale 0 is the no-effect control and ±100 the full control effect
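Single end-point luminescence (ADP-Glo) quantified ADP from PI5P4Kalpha turnover; ATP 5 microM final, 1 h at RT, 0.1% CHAPS and 0.28 mM EGTA in HEPES pH 7.4.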
JMJD2A Tudor inh = qHTS Assay for Inhibitors of JMJD2A-Tudor Domain. 4.4% of 390,000 active. AlphaScreen JMJD2A-Tudor / H3K4me3 peptide binding. AID 504339, 2011. Potency, µM (series often up to 114 µM), inactives show top-dose activity change, negative = inhibition, most hits filed as inhibitors. Lysine-specific demethylase 4A (Homo sapiens), O75164; further: potency means the concentration at half of the fitted maximal effect; on the % scale 0 is the no-effect control and ±100 the full control effect; nearly all actives have a fitted effect of over 50% in size
* hit, by the source's call; u = inconclusive; x = no result shown; [ ] = dose if it differs, or a comment. Only some compounds are listed: those with a hit (about 7% of all), similar ones and a draw of the others. Unless noted, the call rests on the fitted dose curve; in most records, active means well fitted curve in the direction sought with a large enough effect; inconclusive means small, poorly fitted or top-dose-only effect, or another doubt; inactive means no such curve, though single readings can be large; an effect the other way counts as inactive or inconclusive.

SMILES	PLK1 PBD block	GCN5L2 inh	BAZ2B inh	HP1b chromo inh	PI5P4Ka inh	JMJD2A Tudor inh
Cc1ccc(CN2CCN(/N=C/c3ccc(Cl)c([N+](=O)[O-])c3)CC2)cc1	-1%	-1%	14µM*	u	6	45µM*
CC(=O)c1cc2c(cc1NC(=O)CCCC(=O)O)OCO2	-5%	2%	9%	36%	-5	-3%
CCOc1ccc(CCNC(=O)COC(=O)CCc2cc(OC)c(OC)c(OC)c2)cc1OCC	-1%	-5%	8%	27%	-2	-6%
S=c1[nH]nc(-c2ccco2)n1/N=C/c1cccc(Cl)c1Cl	-29%	-6%	50µM*	-38%	-13	35µM*
O=[N+]([O-])c1cccc(/C=N/NC2=NS(=O)(=O)c3ccccc32)c1	27µM*	-3%	-11%	u	-10	u
COc1cccc(Nc2ncc3nc(CCc4ccccc4)c(=O)n(C[C@H]4CCCO4)c3n2)c1	x	-11%	x	x	x	x
Cc1cc(C)nc(NS(=O)(=O)c2ccc(NC(=O)CSc3ncn[nH]3)cc2)n1	27µM*	-8%	-11%	-5%	-21	u
COc1ccc(C2Nc3ccccc3C(=O)N2Cc2ccccc2)cc1COc1ccccc1OC (centres undefined)	x	x	x	x	x	-21%
O=C(O)c1ccc(/C=N/NC(=O)c2cc(-c3ccc4c5c(cccc35)CC4)n[nH]2)cc1	u	-23%	50µM*	-14%	-73*	u
CCCCC(=O)NC(=S)Nc1cc(C(=O)O)ccc1OC	-8%	5%	-23%	30%	7	-5%
Cc1ccc(NC(=O)c2cnc(SCC(=O)N3CCCc4ccccc43)n(C)c2=O)cc1	x	2%	-13%	29%	x	-6%
CNC(=O)NC(=O)C(NC1CCCc2ccccc21)c1ccccc1 (centres undefined)	4%	-10%	-2%	24%	2	-14%
O=C(Cc1ccc([N+](=O)[O-])cc1)Nc1cccc(C(=O)N2CCCCC2)c1	-14%	0%	x	16%	-6	-29%
CCc1nn2c(=O)cc(COc3ccc(NC(=O)c4ccco4)cc3)nc2s1	27µM*	-18%	-16%	18%	1	u
CCCc1cc(C(=O)Nc2sc(C)c(CC)c2C#N)no1	27µM*	-17%	2%	4%	-20	6%
CC1CCCN(C(=S)SCC(=O)c2cc(Br)cc(Br)c2O)C1 (centres undefined)	-10%	19%	u	-5%	-4	-27%
CC(=O)N1CCN(CC(=O)Nc2ccccc2C(=O)Nc2ccccc2)CC1	4%	2%	x	30%	-4	10%
CCc1ccc(C(=O)c2cn(CC(=O)Nc3ccc(F)cc3)c3cc4c(cc3c2=O)OCO4)cc1	x	-6%	u	51%	x	u
CCOc1ccccc1C(=O)Nc1cc(-c2nc3cccnc3s2)ccc1C	x	-18%	32µM*	4%	x	u
Cc1nn(CC(=O)c2ccc3c(c2)OCCO3)c(=O)c(C#N)c1C	-1%	-5%	x	38%	u	-8%
CN1CCC(Oc2ccccc2Sc2ccc(C(F)(F)F)cc2)CC1	0%	-3%	79µM*	11%	-7	u
COc1cc(/C=C2\NC(=S)N(C)C2=O)ccc1OCc1ccccc1F	-10%	-3%	3%	53%	-12	-12%
OCCNCCSc1ccc(Cl)cc1	0%	-7%	56µM*	-27%	4	22µM*
CCOC(=O)COc1ccc(/C=C2/C(=O)NN(c3ccc(F)cc3)C2=O)cc1OC	27µM*	-8%	-9%	14%	0	u
CCOC(=O)c1ccc(NC(=O)CSc2nccn2C)cc1	-14%	2%	u	32%	-7	-21%
SMILES	PLK1 PBD block	GCN5L2 inh	BAZ2B inh	HP1b chromo inh	PI5P4Ka inh	JMJD2A Tudor inh
O=C(Nc1cccc(-n2cnnn2)c1)c1cccc(Cl)c1	-3%	-14%	1%	35%	3	12%
O=C(CSc1nnc(-c2ccccc2)o1)Nc1ccccc1F	21µM*	u	14%	17%	0	u
Cc1c(C(N)=O)c(-c2ccccc2)nn1-c1ccccc1	6%	1%	10%	29%	0	-10%
COc1ccc(C(=O)O)cc1NC(=S)NC(=O)C(c1ccccc1)c1ccccc1	60µM*	-8%	u	11%	5	-16%
Fc1ccc(/C=N/N2CCN(Cc3ccccc3)CC2)cc1	3%	-2%	45µM*	u	11	u
Cc1ccccc1C(=O)NCC(=O)OC(C(=O)Nc1cc(C(F)(F)F)ccc1Cl)c1ccccc1 (centres undefined)	x	x	x	x	x	-18%
CN(C)c1ccc(C(=O)OCc2ccccc2)cc1	-12%	-9%	47%	44%	12	-6%[11.4 µM]
COc1ccc(C(=O)NCCc2nnc3ccc(SCC(=O)NCc4ccccc4)nn23)cc1	-3%	-24%	-7%	24%	2	-3%
COc1ccccc1CNCc1cc(Br)ccc1OC	-8%	3%	56µM*	-33%	2	u
Cc1ccc(NC(=O)CN(C)C(=O)c2cccc(Br)c2)cc1	30µM*	-12%	-2%	9%	-1	u
Cc1cc(/C=N/NC(N)=S)c(O)c(/C=N/NC(N)=S)c1	u	-6%	3.2µM*	31%	-64*	13µM*
CCN(CCCNC(=O)c1[nH]c(C)c(C(C)=O)c1C)c1cccc(C)c1	-5%	0%	50µM*	u	0	79µM*
COC(=O)CN1C(=O)S/C(=C/c2cc(C)n(C)c2C)C1=O	-6%	-25%	u	-21%	x	u
Cc1ccc(C2C(C#N)=C(N)SC(N)=C2C#N)cc1	33%	-3%	-7%	8%	-85*	u
Cc1ccc(O)c(N)c1	-16%	1%	-4%	4%	-1	-32%
CCCCN(CC)C(=O)/C=C/c1cccc([N+](=O)[O-])c1	27µM*	-9%	4%	-18%	-6	-8%[11.4 µM]
Cn1cnc([N+](=O)[O-])c1Sc1ncnc2nc[nH]c12	2%	-3%	-5%	21%	0	3%
Oc1c(Br)cc(Br)cc1/C=N/N1CCN(Cc2ccccc2)CC1	-4%	-3%	0%	14%	5	-27%
CC[C@]12C(=O)N(C)C[C@H]([C@@H]3C(=O)N(Cc4ccccc4)C(=O)[C@@H]31)N2C(=O)c1ccccc1	-1%	x	x	27%	-1	-14%
Cc1cc(C)cc(NC(=O)CCCN2C(=O)C(c3ccccc3)Oc3cccnc32)c1 (centres undefined)	24µM*	-2%	-14%	20%	-13	u
